Screens from PubChem BioAssay.
Compounds with a hit are over-represented: about 5.4% of the library has one in this group of screens.
Calb FLC: C. albicans growth modulation with fluconazole | AID 1979 | C. albicans CaCi-2 (fluconazole-resistant clinical isolate) + fluconazole, Alamar Blue growth, 48 h | 300,000 compounds, 0.57% hits | growth inhibition, % (concentration not given with the values);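 active means growth inhibition above about 58% in most replicates, limit read from the data, passing the limit was not always enough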;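 further: all wells also contain fluconazole at 8 µg/ml as a sub-toxic cotreatment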
PP1 inh: PP1-alpha (human) inhibition in PP5 counter-screen; 320,000 compounds, 0.9% hits; purified PP1alpha, OMFP fluorescence; inhibition, % at 6.7 µM; P62136;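 active means inhibition above the mean inhibition of all tested compounds plus 3 SD, computed separately for each screening campaign, cut at about 15% in these data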
Target sequence (P62136 whole entry, looked up): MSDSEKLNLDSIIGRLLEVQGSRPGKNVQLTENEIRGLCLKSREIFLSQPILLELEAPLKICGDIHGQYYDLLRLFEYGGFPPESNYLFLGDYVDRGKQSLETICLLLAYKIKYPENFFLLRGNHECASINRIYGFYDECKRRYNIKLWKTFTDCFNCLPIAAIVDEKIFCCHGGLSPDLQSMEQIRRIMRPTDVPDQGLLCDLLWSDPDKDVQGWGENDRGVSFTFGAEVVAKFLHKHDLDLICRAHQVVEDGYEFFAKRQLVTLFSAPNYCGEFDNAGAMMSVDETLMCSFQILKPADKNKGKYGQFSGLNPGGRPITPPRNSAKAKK
CSC inhib: blocks cancer stem cells; cancer stem cell-like cells viability, luminescence; inhibition, % at 7.5 µM; 300,000 compounds, 1.1% hits; in the data active means inhibition above about 75%; tested in HMLE shEcad cells
PP5 inh: inhibitors of human protein phosphatase 5 (PP5). P53041. purified PP5c, OMFP substrate fluorescence. inhibition, % at 6.7 µM. 320,000 compounds, 0.18% hits;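 active means inhibition above the campaign's mean inhibition across all tested compounds plus 3 SD, cut at about 9.5% in these data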
ALR inh: blocks human ALR sulfhydryl oxidase activity; P55789; purified ALR, DTT oxidation, H2O2 HRP-luminol luminescence; inhibition, % (no concentration beside the values); 290,000 compounds, 3.8% hits; AID 485317;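 active means mean replicate inhibition above about 79%, with every replicate also reaching it, limit read from the data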
A number is an active result; – = inactive; ? = inconclusive; · = not tested or not shown.

SMILES | Calb FLC | PP1 inh | CSC inhib | PP5 inh | ALR inh
CCNC1=C(Cl)C(=O)c2ccccc2C1=O | – | – | – | – | –
Nc1ccc(C(=O)c2cccs2)cc1[N+](=O)[O-] | 126 | – | – | – | –
COc1cc(/C=N/NC(=O)c2cc(C34CC5CC(CC(C5)C3)C4)[nH]n2)ccc1O | – | – | 100.8 | – | –
CCCS(=O)(=O)N1CCN=C1SCc1ccc(F)cc1 | – | – | – | – | 91.8
CCn1c2ccccc2c2cc(/C=N/n3cn[nH]c3=S)ccc21 | – | – | – | – | 98
COC(=O)c1ccc(C2C(C(=O)c3ccco3)=C(O)C(=O)N2c2cc(C)on2)cc1 (centres undefined) | – | – | – | – | –
COc1ccc(-c2cc(C(=O)N3CC4(C)CC3CC(C)(C)C4)no2)cc1OC (centres undefined) | – | – | 83.2 | – | –
COC(=O)c1ccc(NC(=O)c2nc(S(=O)(=O)Cc3cccc(C)c3)ncc2Cl)cc1 | – | – | 110.0 | – | –
Cc1ccccc1S(=O)(=O)Nc1ncnc2ccccc12 | – | – | – | – | –
CS(=O)(=O)N(CC(=O)N1CCCC1)c1ccc(Cl)c(Cl)c1 | – | – | – | – | ·
Cc1cc(N2C(=O)C(O)=C(C(=O)c3cc4ccccc4o3)C2c2cccs2)no1 (centres undefined) | ? | 18.7 | – | – | –
O=C(Cc1ccccc1)NNS(=O)(=O)c1ccc(F)cc1 | – | – | – | – | –
CCC1CCCCN1CCCNS(=O)(=O)c1ccc2c(c1)oc(=O)n2C (centres undefined) | – | – | – | – | –
c1ccc(CCn2nnnc2CN2CCc3ccccc32)cc1 | · | – | – | – | 99
CCCS(=O)(=O)N1CCN=C1SCc1cccc2ccccc12 | – | – | · | – | 99.0
Cc1ccc(NC(NC(=O)c2ccccn2)C(Cl)(Cl)Cl)cc1 (centres undefined) | – | – | – | – | 99
COc1ccccc1OCCC(=O)OCC(=O)NCc1ccc(Cl)cc1 | – | – | – | – | 96.9
Cc1nc2ccc(NS(=O)(=O)c3c(F)cccc3F)cc2s1 | · | · | – | · | –
CCOCC(=O)Nc1nnc(C)s1 | – | – | – | – | –
CCOc1cc(CNCC(O)c2ccccc2)cc(Cl)c1OC (centres undefined) | ? | – | – | – | 99.4
O=C(O)c1ccc(N/N=C/c2cccc(F)c2)cc1 | – | – | – | – | ·
CNC(=S)N1CCN(c2c(F)cc3c(=O)c(C(=O)O)cn(C4CC4)c3c2OC)CC1C (centres undefined) | – | 16 | – | – | –
CN1CCN(c2ccc(NC(=O)c3ccc(-c4ccc(Cl)cc4)o3)cc2)CC1 | – | – | 105 | – | –
CC(C)Cn1cnc2sc3c(c2c1=N)CCCC3 | – | – | – | – | –
CCOC(=O)CC1C(=O)NCCN1C(=O)c1c(Cl)cccc1Cl (centres undefined) | 92.4 | – | · | – | ·
SMILES | Calb FLC | PP1 inh | CSC inhib | PP5 inh | ALR inh
O=C1CN(S(=O)(=O)c2ccccc2C(F)(F)F)CCN1 | – | – | – | – | –
CC1S/C(=N\N=C\c2cccc([N+](=O)[O-])c2)N(C(C)(C)C)C1=O (centres undefined) | – | – | 81 | – | ·
COc1ccc(NC2CCCN(C(=O)CCn3cccn3)C2)cc1 (centres undefined) | – | – | – | – | 98.6
COc1ccc(N=Nc2nc3ccc(Br)cc3n2C)cc1 | – | – | – | – | –
O=C(c1c(O)cc(O)cc1O)C1c2c(cc(O)c3c2O[C@H](c2ccc(O)cc2)[C@@H](O)C3)OC1c1ccc(O)cc1 (some centres undefined) | · | – | – | – | 98.9
CCNc1nc(SC(C)C(=O)OC)nc(N2CCOCC2)n1 (centres undefined) | – | – | – | – | –
COC(=O)CNC(=O)Cn1c(=O)n(Cc2ccc(F)cc2)c(=O)c2sccc21 | – | – | – | – | –
COc1ccccc1C(CNC(=O)COc1cc(C)ccc1Cl)N1CCCC1 (centres undefined) | – | – | – | – | –
Nc1ccc(C(=O)O)cc1[N+](=O)[O-] | – | – | – | – | –
COC(=O)c1sc(NC(=O)c2cnccn2)c(C(=O)OC)c1C | – | – | – | – | –
CCc1sc(NS(C)(=O)=O)nc1-c1ccccc1 | – | – | – | – | 98.3
O=C(NCCNC(=O)c1ccccn1)c1ccccc1 | – | – | – | – | 95
CC1=C(C(=O)OCC(C)C)C(c2cccs2)NC(=S)N1 (centres undefined) | – | – | – | – | –
COC(=O)C(=C/C(C)=C/c1cccnc1)C(=O)OC | – | – | – | – | 92
COc1ccccc1NCCC(=O)OCC(=O)NCc1ccco1 | – | – | – | – | 98.7
